# This is one part of a sample in which hits are shown more often than they occur.
# IDE exosite inh = exo-site inhibitors of human insulin-degrading enzyme. P14735. purified IDE, FL-6b probe fluorescence polarization; hits give low values. z-score at 20 µM. hit rate 6.3% among 17,000. AID 1259349;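 active means z-score of -3 or lower, meaning strong loss of probe binding signal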;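 further: His-tagged human IDE residues 42-1019 made in E. coli with 30 nM FL-6b probe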
# * = called active by the depositor.
SMILES,IDE exosite inh
O=C(CC1CC1)N1CC(=O)N2[C@@H](CO)[C@H](c3ccc(-c4ccccc4)cc3)[C@@H]2C1,-0.6
O=C(c1cccnc1)N1CC(=O)N2[C@@H](CO)[C@H](c3ccc(-c4ccc(F)cc4)cc3)[C@@H]2C1,2.7
O=C(c1ccncc1)N1C[C@H]2[C@@H](c3ccccc31)[C@H](CO)N2Cc1ccccc1F,-0.18
O=C(C[C@@H]1C=C[C@H](NC(=O)Nc2cccc(F)c2)[C@@H](CO)O1)NCC1CCCCC1,1.2
COc1ccc([C@@H]2C/C=C\C[C@H](c3ccc(F)cc3)NC(=O)CCC(=O)N2)c(OC)c1,0.58
CCC(=O)N1CC(=O)N2[C@H](C1)[C@@H](c1ccc(C#Cc3cccnc3)cc1)[C@@H]2CO,-1
Cc1ccc(-c2ccc([C@H]3[C@H]4CN(C(=O)NC(C)C)CC(=O)N4[C@H]3CO)cc2)cc1,-0.62
C/C=C/c1cnc2c(c1)C(=O)N([C@@H](C)CO)C[C@@H](C)[C@H](CN(C)CC1CCOCC1)O2,0.092
Cc1cccc(-c2ccc([C@@H]3[C@@H](CO)N4CCCCN(Cc5ccncc5)C[C@H]34)cc2)c1,-5*
C[C@@H]1CN([C@@H](C)CO)C(=O)c2ccccc2-c2ccccc2CO[C@@H]1CN(C)C(=O)[C@H](Cc1ccccc1)N(C)C,0.73
COc1cccc(C(=O)Nc2ccc3c(c2)C(=O)N(C)[C@@H]2CC[C@H](CC(=O)NCc4ccc(F)cc4)O[C@@H]2CO3)c1,0.74
C/C=C/c1ccccc1[C@H]1[C@@H](C#N)N(S(=O)(=O)c2cccc(F)c2)[C@H]1CO,0.56
COCC(=O)N(C)C[C@@H]1[C@@H](c2ccc(-c3cccnc3)cc2)[C@H](CO)N1C(C)=O,0.011
COc1ccccc1-c1ccccc1[C@H]1[C@@H](C#N)N(C(=O)C2CC2)[C@@H]1CO,2.2
CCC(=O)N1CC(=O)N2[C@H](CO)[C@@H](c3ccc(-c4ccccc4F)cc3)[C@H]2C1,0.87
COc1ccc(S(=O)(=O)N2CCCCN3[C@H](CO)[C@H](c4ccc(C5=CCCC5)cc4)[C@@H]3C2)cc1,2.3
C/C=C/c1ccc([C@@H]2[C@@H](CN(C)C(=O)CC)N(C(=O)C3CC3)[C@H]2CO)cc1,1.1
COc1cccc(S(=O)(=O)Nc2ccc3c(c2)C(=O)N(C)[C@H]2CC[C@H](CC(=O)NCC4CCCCC4)O[C@H]2CO3)c1,-1.4
COc1ccc2c3c(n(C)c2c1)[C@@H](CO)N(C)CC31CN(C(=O)Nc2c(C)noc2C)C1,0.18
O=C(Cc1ccccn1)N1CC(=O)N2[C@H](CO)[C@@H](c3ccc(-c4ccc(F)cc4)cc3)[C@@H]2C1,2.1
COc1ccc2c3c([nH]c2c1)[C@H](CO)N(S(=O)(=O)c1cn(C)cn1)CC31CCN(Cc2ccccc2Cl)CC1,-0.12
O=C(Nc1cc(F)ccc1F)N1CC(=O)N2[C@H](C1)[C@@H](c1ccc(-c3ccccc3)cc1)[C@@H]2CO,-2.7
Cc1ccccc1-c1ccc([C@@H]2[C@@H](CO)N3C(=O)CN(C(=O)Cc4ccccn4)C[C@@H]23)cc1,-20*
Cc1ccc(-c2ccc(C3[C@@H]4CN(S(=O)(=O)c5ccccc5)C[C@H]3N4)cc2)cc1 (stereo partly drawn),2.2
O=C(C[C@H]1CC[C@H]2[C@@H](COC[C@H](O)CN2C(=O)Cc2ccccc2)O1)NC1Cc2ccccc2C1,0.6
SMILES,IDE exosite inh
OC[C@@H]1[C@@H](c2ccc(-c3ccccc3F)cc2)[C@H]2CN(Cc3ccncc3)CCCCN12,4.1
Cc1cccc(-c2ccc([C@H]3[C@@H](CO)N4CCCCN(C(=O)NC(C)C)C[C@H]34)cc2)c1,-13*
O=C(Cc1cccnc1)N1CC(=O)N2[C@H](C1)[C@H](c1ccc(-c3cccc(F)c3)cc1)[C@@H]2CO,-1.9
COCC(=O)N1CC(=O)N2[C@@H](CO)[C@H](c3ccc(C#Cc4cccnc4)cc3)[C@@H]2C1,1.1
O=C1CNC[C@H]2[C@H](c3ccc(C#CC4CCCC4)cc3)[C@@H](CO)N12,5.2
O=C(Nc1ccccc1F)N1CC(=O)N2[C@H](CO)[C@H](c3ccc(-c4ccc(F)cc4)cc3)[C@@H]2C1,0.49
CC[C@H]1C/C=C\CCNC(=O)CCC(=O)N1,-0.52
COc1cccc(-c2ccc([C@H]3[C@@H](CO)N4C(=O)CN(C(=O)c5cccnc5)C[C@@H]34)cc2)c1,-1.8
COc1cccc(-c2ccc([C@H]3[C@H]4CN(S(=O)(=O)c5cccs5)CCCCN4[C@H]3CO)cc2)c1,0.23
O=C(c1ccccn1)N1CC2(C1)[C@H](c1ccccc1)[C@@H](CO)N2Cc1ccc(F)cc1,-0.18
CS(=O)(=O)N1CC(=O)N2[C@H](CO)[C@H](c3ccc(C#Cc4cccc(F)c4)cc3)[C@@H]2C1,-9*
COc1ccc(C#Cc2ccc([C@H]3[C@@H](CO)N4CCCCN(S(=O)(=O)c5cn(C)cn5)C[C@@H]34)cc2)cc1,0.19
COc1ccc(CN2C[C@@H](O)COC[C@@H]3O[C@H](CC(=O)N(C)C)CC[C@H]32)cc1,1.4
O=C(Cc1ccccn1)N1CC(=O)N2[C@H](CO)[C@H](c3ccc(C#CC4CC4)cc3)[C@@H]2C1,3.4
CC(C)C#Cc1ccc([C@H]2[C@H]3CN(C(=O)c4ccc5c(c4)OCO5)CCCCN3[C@H]2CO)cc1,2
Cc1ccccc1-c1ccc([C@H]2[C@@H](CO)N3CCCCN(C(=O)CN4CCOCC4)C[C@H]23)cc1,-9.9*
O=C(Nc1ccccc1)N1CCCCN2[C@H](CO)[C@H](c3ccc(Br)cc3)[C@@H]2C1,4.1
CN(C)C(=O)c1ccc(-c2ccccc2[C@@H]2[C@@H](C#N)N(C(=O)C3CC3)[C@@H]2CO)cc1,1.2
O=C(Cc1ccccc1)N1CC(=O)N2[C@H](C1)[C@@H](c1ccc(-c3cccc(F)c3)cc1)[C@@H]2CO,-3.5*
Cn1cnc(S(=O)(=O)N2C[C@@H](O)COC[C@@H]3O[C@@H](CC(=O)NCc4cccc(F)c4)CC[C@H]32)c1,-0.2
COc1ccccc1C#Cc1ccc([C@@H]2[C@@H](CO)N3CCCCN(CCC(F)(F)F)C[C@@H]23)cc1,-5.6*
COc1ccccc1-c1ccc([C@@H]2[C@@H](CO)N3CCCCN(S(=O)(=O)c4cn(C)cn4)C[C@@H]23)cc1,-15*
COc1ccccc1-c1ccc([C@@H]2[C@H](CO)N3CCCCN(Cc4ccncc4)C[C@@H]23)cc1,-8.9*
COc1ccc(-c2ccc([C@@H]3[C@@H](C#N)N(C(=O)NC4CCCCC4)[C@H]3CO)cc2)cc1,1.1
C[C@H](CO)N1C[C@H](C)[C@H](CN(C)C(=O)NC2CCCCC2)OCCCC[C@H](C)Oc2ccc(N(C)C)cc2C1=O,0.36
COc1ccc2c3c(n(C)c2c1)[C@H](CO)N(C(=O)Nc1ccc(F)cc1)CC31CCN(C(=O)c2ccc3c(c2)OCO3)CC1,-0.32
C[C@@H]1CN([C@H](C)CO)C(=O)CCCn2nncc2CO[C@H]1CN(C)S(=O)(=O)c1ccccc1C#N,1.3
O=C(c1cnccn1)N1CC(=O)N2[C@H](CO)[C@H](c3ccc(-c4cccc(F)c4)cc3)[C@@H]2C1,-0.31
C[C@@H]1CN([C@@H](C)CO)C(=O)c2ccccc2-c2ccccc2CO[C@@H]1CN(C)S(=O)(=O)c1cn(C)cn1,-0.27
O=C(c1ccc2c(c1)OCO2)N1CC(=O)N2[C@H](CO)[C@H](c3ccc(-c4ccccc4)cc3)[C@@H]2C1,3.1
